# Shiga inhibitor = blocks Shiga toxin action in Vero cells; Vero cells, Shiga toxin protein synthesis inhibition reporter; AID 2315; inhibition, % at 38.7 µM; hit rate 9.2% among 290,000; in the data active = inhibition mostly above about 28%, no sharp cut-off; inactive = mostly below about 43%; note: 0% is about no effect
# NS1 function inh = influenza NS1 inhibition; AID 2326; hit rate 0.4% among 270,000; Potency, µM (top dose mostly 46.1 µM), for the others: top-dose activity, positive = more growth; note: potency is the fitted concentration of half-maximal effect; actives are rising curves; nearly all actives have a fitted effect of over 50% in size
#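 In this qHTS, NS1 from influenza A is expressed in budding yeast, where it slows growth. Cells are switched from glucose to 2% galactose medium (pH 6.0, -URA), treated with compound, and growth recovery is read at OD600.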
# Cycloheximide cs = affects cycloheximide protein synthesis inhibition readout, counter-screen; cell reporter, cycloheximide protein synthesis inhibition counterscreen; max response, %; hit rate 12% among 300,000; in the data active = max response mostly above about 13%, no sharp cut-off; inactive = mostly below about 14%; note: read at 38.3 µM for the half of the compounds with a filed dose; 0% is about no effect
# Pf growth 96h = P. falciparum growth inhibition at 96 hour, primary screen for plastid delayed-death inhibitors; hit rate 6.9% among 320,000; Potency, µM (top dose mostly 28.7 µM), for the others: at the top dose activity change, negative = inhibition, actives largely listed as inhibitors; P. falciparum luciferase reporter growth, 96 h; active = well fitted inhibition curve with a large enough effect; inconclusive = small, poorly fitted or top-dose-only effect, or another doubt; inactive = no such curve, though single readings can be large or run the other way; note: potency is the fitted concentration of half-maximal effect; % is set by controls: 0 for no effect and ±100 for the full control effect
#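 Parasite growth measured via integrated firefly luciferase reporter in P. falciparum. Infected erythrocytes at 2% hematocrit, 0.05% parasitemia final were treated 96 hours at 37 C under 5% CO2, and luminescence was read.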
# SARS PLpro yeast = inhibitors of SARS-CoV papain-like protease in yeast | Potency, µM (doses to about 32.9 µM), for inactives: at the top dose activity, positive = growth rescue, most hits filed as activators | S. cerevisiae expressing SARS-CoV PLpro, growth rescue | hit rate 0.19% among 330,000; note: potency is the fitted concentration of half-maximal effect; 0% is about no effect; nearly all actives have a fitted effect of over 55% in size
# Pf growth 48h = inhibits P. falciparum growth in the first generation, 48 h; P. falciparum luciferase growth in erythrocytes, 48 h; Potency, µM (highest dose often 28.7 µM), for inactives: at the highest dose activity change, negative = inhibition, actives largely listed as inhibitors; hit rate 5.9% among 310,000; AID 504832; active = well fitted inhibition curve with a large enough effect; inconclusive = small, poorly fitted or top-dose-only effect, or another doubt; inactive = no such curve, though single readings can be large or run the other way; note: potency is the fitted concentration of half-maximal effect; % is set by controls: 0 for no effect and ±100 for the full control effect
#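 Luminescence readout; reporter = integrated firefly luciferase in P. falciparum. RBC culture at 2% hematocrit, 0.1% parasitemia final, 37 C/5% CO2; decreased signal taken as growth inhibition.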
# Starred values were filed as active, the others as inactive; i = inactive; ? = inconclusive; . = no result given; [ ] = another dose, or the depositor's remark. In the library only some 21% were active in any assay of this set; here they are far more common. Unless noted, calls come from the whole dose curve.
SMILES,Shiga inhibitor,NS1 function inh,Cycloheximide cs,Pf growth 96h,SARS PLpro yeast,Pf growth 48h
COC(=O)c1sc2nc(-c3ccccc3)nc(N3CCN(C)CC3)c2c1C,-11.7,-5.3%,0.8,.,2.9%,3.7µM*
O=C(COC(=O)CC1CCCCC1)Nc1c(Cl)cccc1Cl,.,.,.,-23.7%,0.5%,1.4%
Cn1c(SCC(=O)N/N=C/C=C/c2ccccc2[N+](=O)[O-])nc2ccccc21,-10.3,9.8%,-1.8,19.8%,10.9%,-1.1%
COc1cc(OC)cc(C(=O)N2CCN(Cc3ccccc3Br)CC2)c1,-3.1,-6.0%,-2.3,2.9%,-0.3%,-0.4%
Cc1ccc(C(O)(C(=O)NNc2ccccn2)c2ccc(C)cc2)cc1,-6.2,-0.5%,-2.8,?,1.3%,-15.5%
CC(C)CC(c1nnnn1CCc1ccccc1)N1CCN(C(=O)c2ccco2)CC1 (centres undefined),-2.5,-35.6%,-5.0,?,-3.7%,?
COc1ccc([C@]23Cc4cc(OC)c(OC)cc4C(O2)c2c(cc(C)oc2=O)O3)cc1,i,14.4%,1.1,0.338µM*,0.9%[6.58 µM],?
CCN(CC)C(=O)C1CCCN(c2ncnc3c2cnn3-c2cccc(C)c2)C1 (centres undefined),62.7*,-39.9%,34.4*,?,-17.4%,.
CCOC(=O)N1CCN(S(=O)(=O)N2CCCC(C(=O)NCCc3ccc(C)cc3)C2)CC1 (centres undefined),-8.4,-2.3%,-1.6,?,11.0%,-16.5%
CC(=O)Nc1ccc(NC(=O)CSc2nnc(C)n2-c2ccccc2)cc1,-22.1,8.1%,-1.0,-2.4%,2.4%,-2.4%
COCCCn1c(SCc2nnc(-c3ccc(OC)c(OC)c3)o2)nnc1-c1ccncc1,8.7,8.7%,-2.6,-18.8%,23.5%,7.4%
CCCC(=O)Nc1nnc(C2CCCO2)s1 (centres undefined),10.7,4.3%,1.2,2.0%,1.1%,0.0%
Cc1nc(Nc2ccc(O)cc2)c2c3c(sc2n1)CCCC3,-4.2,-7.8%,2.0,?,-0.5%,14.7µM*
Cc1ccccc1NC1c2ccccc2C(=O)N1Cc1ccco1 (centres undefined),-6.2,19.9%,-2.9,8.28µM*,2.1%,.
CC(C)(C)C(=O)O/N=C(\N)c1ccc(Br)cc1,17.8,-4.3%,1.3,0.0%,-1.3%,28.4%
COC(=O)C(c1ccccc1)N(Cc1cccc(CN(C(C(=O)OC)c2ccccc2)S(C)(=O)=O)c1)S(C)(=O)=O (centres undefined),-4.9,16.5%,-2.7,10.4µM*,9.4%,8.28µM*
CCCOc1ccc(-c2nnn(CC(=O)c3c[nH]c4ccccc34)n2)cc1,-14.6,8.2%,-2.5,12.2%,5.7%,.
CC1(C)Cc2c(cnn2-c2cccc(F)c2)C(NC(=O)c2ccc(=O)[nH]n2)C1 (centres undefined),-5.1,7.5%,17.2,?,-4.5%,-18.2%
COc1ccc(C2CC(=O)N(CC(=O)NCC3CCCO3)c3ccccc3S2)cc1 (centres undefined),72.5,.,34.3*,25.2%,0.0%,9.5%
COc1ccc(NCC(=O)N/N=C/C=C/c2ccccc2[N+](=O)[O-])cc1,5.7,.,-2.8,7.3%,-2.2%,5.9%
COc1cc2c(cc1NC(=O)C(C)NCc1ccccc1)oc1ccccc12 (centres undefined),76.4*,-45.5%,63.6*,?,-52.4%,?
COc1nc(-c2ccccc2)ccc1-c1noc(-c2ccc(F)cc2)n1,11.3,-2.2%,-4.8,?,9.4%,26.1%
CN(C)S(=O)(=O)N1CCC(n2nccc2NC(=O)CCCc2ccccc2)CC1,19.7,-11.6%,13.5,5.22µM*,0.4%,?
COc1ccccc1CCNC(=O)Nc1cccc([N+](=O)[O-])c1,15.1,1.6%,11.4,57.7%,-1.3%,17.0%
CC(=O)NC(c1ccccc1)c1cc([N+](=O)[O-])c2cccnc2c1O (centres undefined),16.1,.,-1.7,-25.5%,1.7%,?
SMILES,Shiga inhibitor,NS1 function inh,Cycloheximide cs,Pf growth 96h,SARS PLpro yeast,Pf growth 48h
CC[C@@]1(C(=O)OC)N[C@H](CN(C)C(=O)Nc2ccc(C)cc2)[C@@H]2C(=O)N(C)C(=O)[C@@H]21,.,.,.,.,-0.6%,.
Cn1nnc2cc(C(=O)N3CCN(c4ccccn4)CC3)ccc21,-7.5,-0.4%,-3.1,107.7%,-0.4%,19.0%
CCC(=O)N1CCN(c2ccc(Cl)cc2NC(=O)Cc2ccc(Cl)cc2)CC1,-17.2,1.4%,2.4,13.1µM*,-13.8%,.
COc1ccc(OC)c(Nc2c3ccccc3nc3ccccc23)c1,16.3,-9.3%,8.3,?,-3.6%,1.65µM*
CN1C/C(=C\c2ccc(N3CCOCC3)cc2)C(=O)/C(=C/c2ccc(N3CCOCC3)cc2)C1,-1.3,21.2%,6.2,65.0%,10µM*,?
CN(C(=O)CSc1nc2ccccc2c(=O)n1C)C1CCS(=O)(=O)C1 (centres undefined),.,.,.,.,3.1%,.
O=C(CS(=O)(=O)Cc1ccccc1)Nc1ccc2c(c1)OCO2,33.8,.,16.5,?,0.4%,36.0%
COC(=O)c1cc(=O)c2c(C)nc(C(Cl)(Cl)Cl)nc2[nH]1,-1.3,.,1.0,126.1%,-7.8%,355.0%
COc1ccc(NC(=O)Cc2nnc(SCC(=O)NC3=NCCS3)n2C)cc1,-13.1,16.2%,-3.7,19.4%,6.2%,4.5%
CCC(C)NC(=O)c1c(N)n(CC2CCCO2)c2nc3ccccc3nc12 (centres undefined),-23.2,-54.1%,-3.3,13.1µM*,-16.3%,11.7µM*
COc1ccc(C)cc1NC(=O)C1CCCN1S(=O)(=O)c1ccccc1F (centres undefined),.,.,.,-0.4%,-2.0%,?
COC(=O)c1ccc(N2CCOCC2)c(NC(=O)c2ccco2)c1,-10.6,-1.0%,-3.5,?,-13.2%,41.1%
COc1ccc2c(c1)CC/C2=N\OC(=O)c1ccccc1C,134.8*,.,50.4*,?,-16.4%,?
O=C1CN(C(=O)COC(=O)CCC(=O)c2ccc3c(c2)OCCO3)c2ccccc2N1,34.5,-13.4%,19.2*,-3.0%,1.6%,-1.3%
Cc1c(O)ccc(/C=N/Nc2nc(-c3cccnc3)nc3ccccc23)c1O,48.6*,2.9%,58.8*,10.4µM*,-1.0%,?
O=C(CCCCn1c(=S)[nH]c2ccsc2c1=O)NCc1ccc2c(c1)OCO2,-9.7,.,3.7,50.5%,4.8%,0.0%
Cc1ccc2nc(-c3ccc(NS(=O)(=O)c4ccc(F)cc4)cc3)sc2c1,158.6*,-16.2%,52.3*,139.9%,-77.6%,162.8%
COc1ccccc1C1=NNC(=NCc2ccccc2)SC1,33.0*,.,31.4*,50.0%,-5.8%,-28.2%
COc1ccc(Cc2noc(-c3ccc(OC)c(OC)c3)n2)cc1OC,-7.9,-13.8%,1.4,19.0%,2.6%,-7.5%
O=C(CSCc1ccc(Cl)cc1Cl)Nc1nccs1,-14.8,-5.6%,-3.4,?,14.4%,?
COCCNC(=S)N/N=C/c1c2ccccc2cc2ccccc12,40.3,-3.6%,7.1,3.7µM*,-0.6%,6.57µM*
Cc1cccc(N(C)S(=O)(=O)c2ccc(-c3cnc(C4CC4)o3)cc2)c1,-2.2,-12.4%,-2.6,14.7µM*,-5.4%,-0.1%

# Compound activity deposited in PubChem BioAssay by National Center for Advancing Translational Sciences (NCATS).
